# Laboratory results published in PubChem BioAssay AID764 (NMMLSC, 2007).
# The whole screen tested about 190,000 compounds, of which about 220 (0.12%) were called active. Inconclusive results (about 2%) are left out. Only a selection was taken, and actives are over-represented in it overall. Values without a mark were called inactive.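 How the source made its calls: active means GTP binding at least 20 percentage points away from the 100% baseline, in either direction, so actives lie on both sides; inconclusive means Compound likely fluorescent itself, or too few beads counted; inactive means the rest.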
# Molecular target: Ras-related C3 botulinum toxin substrate 1 (Homo sapiens) (UniProt P63000)
# Assay: GTP binding modulators of activated mutant Rac1, primary screen, biochemical, bead-based flow cytometry, multiplex, fluorescent GTP (AID 764)
# Details: GST-Rac1 activated beads, at 10 µM, actives lie on both sides, 100% means binding = to untreated wells
row,SMILES,percent activity (GTP binding)
1,CCOC(=O)/C(=N\Nc1ccccc1[N+](=O)[O-])c1csc(Nc2ccccc2)n1,91%
2,COc1cc(/C=C/C(=O)OCC(=O)NC(=O)NCc2ccccc2)ccc1OCC#N,90%
3,O=C(Nc1nnc(Cc2ccccc2)s1)c1cnccn1,99%
4,CCOC(=O)c1sc(/N=C/C2=C(O)CC(C)(C)CC2=O)c(C(=O)OCC)c1C,95%
5,O=C1N/C(=C/c2cccs2)C(=O)N1Cc1ccc(F)cc1,97%
6,Brc1cc(/C=N/n2cnnc2)oc1Br,100%
7,O=C(NC(=S)Nc1ccc(S(=O)(=O)Nc2ncccn2)cc1)c1cccc(Br)c1,92%
8,Cc1ccc(O)c(NC(=S)NC(=O)COc2ccc(Br)cc2)c1,92%
9,CCOC(=O)C1CCN(C(=O)C2(NC(=O)Nc3cccc(F)c3)CCCCC2)CC1,97%
10,O=C(CCNC(=O)Cn1ccc2ccccc2c1=O)NCCC1=CCCCC1,101%
11,O=C(Nc1ccc(N2CCOCC2)cc1)c1ccc(-c2ccccc2[N+](=O)[O-])o1,93%
12,Cc1cccc(NC(=O)Nc2ccc3c(c2)OCO3)n1,97%
13,COc1cc2c(C(=O)N3CCN(C)CC3)c(CSc3ccccc3)n(C)c2cc1Br,94%
14,CN(C)C(CNC(=O)c1cccc(C#N)c1)c1ccco1 (stereo not drawn),97%
15,C/C(=N/N1CCN(Cc2cccc3ccccc23)CC1)c1cccnc1,95%
16,CCn1c(SCC(=O)Nc2nccs2)nnc1-c1ccco1,95%
17,COc1ccc(N2CCN(C(C)=C3C(=O)c4ccccc4C3=O)CC2)cc1,92%
18,CCN(CC)P(=O)(Nc1ccc(SC(F)F)cc1)c1ccc(N(C)C)cc1NC(=O)c1ccco1 (stereo not drawn),92%
19,NS(=O)(=O)c1ccc(NC(=O)COC(=O)CCc2c[nH]c3ccccc23)cc1,99%
20,CCCN(CC(=O)Nc1ccccc1C)C(=O)c1cc(=O)[nH]c2ccccc12,95%
21,Cc1c(Br)c([N+](=O)[O-])nn1CC(=O)N1CCN(Cc2ccccc2)CC1,98%
22,O=C(O)/C=C/c1cn(Cc2ccccc2)nc1-c1cccs1,130% [activator] (active)
23,Cn1cccc1/C=C1\SC(=O)N(CC(=O)Nc2ccc(F)cc2)C1=O,95%
24,Cc1cc(C(=O)CC#N)c(C)n1-c1c(C)n(C)n(-c2ccccc2)c1=O,96%

row,SMILES,percent activity (GTP binding)
1,COc1ccccc1NC(=O)c1c(Br)cnn1C,95%
2,Cc1ccc(-n2cc(CN(C)Cc3nccn3C)c(-c3cccc(C)c3)n2)cc1,97%
3,CNC(=O)COc1ccc(S(=O)(=O)Nc2ccccc2)cc1,98%
4,CCOC(=O)C1=NOC(Cn2cc(C(C)=O)c(=O)[nH]c2=O)C1 (stereo not drawn),92%
5,Cc1cccc(N(C(=O)Cc2cccs2)C(C(=O)NCc2ccco2)c2ccncc2)c1 (stereo not drawn),101%
6,CCOc1ccc(C(CC(=O)O)n2cnnn2)cc1OC (stereo not drawn),91%
7,Cc1cc(C)c(C#N)c(N2CCC(C(N)=O)CC2)n1,98%
8,CCOc1ccc(N2C(=O)Nc3ccccc3C2(O)C(=O)NCc2ccco2)cc1 (stereo not drawn),99%
9,Cc1ccc(CN(Cc2cccnc2)C(=S)Nc2cc(Cl)ccc2C)cc1,95%
10,CCOc1cc(NS(=O)(=O)c2ccc(OC)cc2)c(OCC)cc1NC(C)=O,97%
11,CCC(=O)Nc1ccc(Nc2nc(Cl)nc(Nc3ccc(NC(=O)CC)cc3)n2)cc1,94%
12,COCCCNC(NC(=O)c1ccc(OC)cc1)C(Cl)(Cl)Cl (stereo not drawn),95%
13,Cc1ccc(C(=O)Nc2cccc3ncccc23)cc1[N+](=O)[O-],94%
14,O=C(Nc1ccc2c(c1)C(=O)OC2)Nc1cccc2ccccc12,96%
15,CCc1ccc(-n2c(SCc3cc(=O)n4cc(Br)ccc4n3)nc3[nH]ncc3c2=O)cc1,94%
16,COc1ccc(N(CC(=O)Nc2ccc(C)cc2C)S(=O)(=O)c2ccccc2[N+](=O)[O-])c(OC)c1,93%
17,O=C(c1ccc2ccccc2n1)N1CCN(c2ccccc2Cl)CC1,95%
18,CCOC(=O)C1CCN(S(=O)(=O)c2cc(F)ccc2OC)CC1,96%
19,COc1ccc(OC)c(CNC(=O)c2cc(=O)[nH]c3ccc(S(=O)(=O)N4CCCC4)cc23)c1,95%
20,CCOC(=O)C(C)n1nc(-c2ccccc2)c2ccccc2c1=O (stereo not drawn),96%
21,CCn1c(CNC(=O)c2ccco2)nnc1SCC(=O)Nc1cccc(F)c1,98%
22,CCOC(=O)C(=Cc1ccccc1OC)C(=O)OCC,89%
23,Cc1nn(CC2CC2)c(=O)n1N(C)c1ncc(C(F)(F)F)cc1Cl,96%
24,COc1cc2sc(C)nc2cc1C,95%
